Experimental data taken from PubChem BioAssay (EPA / NIEHS).
“And” between values parts separate entries of the source, which are not always exact repeats. Identical values can stand only once. Results filed as inconclusive are left out. The source made the active and inactive calls. The calls were made as follows, unless noted: active = hit-call score of the fitted dose curve at least 0.9, where 1 is the maximum; inactive = score below 0.9.

Assays:
[1] = ATG_PBREM_CIS: Attagene CIS-FACTORIAL HepG2 Assay for human Phenobarbital-responsive Enhancer Module (PBREM) (AID 2282955); conditions: HepG2 PBREM cis-reporter, Attagene multiplexed transcription; actives raise or lower the signal
How it was run: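 Multiplexed cis-reporter readout in human hepatoma HepG2 cells; PBREM-regulated transcript quantified after 24 h exposure by fluorescent RT-PCR fragment analysis. Signal changes up or down fitted relative to DMSO.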

[2] = biological target: Paired box protein Pax-6 (Homo sapiens) (UniProt P26367); experiment: ATG_Pax6_CIS: Attagene CIS-FACTORIAL HepG2 Assay for human Paired Box 6 (PAX6) (AID 2282956); conditions: HepG2 CIS-FACTORIAL PAX6 reporter transcription, RNA readout; actives raise or lower the signal
How it was run: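 Fluorescent RT-PCR products separated by capillary electrophoresis report PAX6-linked promoter mRNA in HepG2 cells 24 h post-dose. Curves fitted bidirectionally, DMSO as negative control.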

[3] = ATG_PXRE_CIS: Attagene CIS-FACTORIAL HepG2 Assay for human Pregnane X Receptor Element (PXRE) (AID 2282957); conditions: HepG2 Attagene CIS-FACTORIAL PXRE reporter, mRNA; actives raise or lower the signal
How it was run: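 Using HepG2 transfected with multiple reporter transcription units, endogenous factor-driven transcription was scored as reporter mRNA after 24 h exposure.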

[4] = ATG_PPRE_CIS: Attagene CIS-FACTORIAL HepG2 Assay for human Peroxisome Proliferator-activated Response Element (PPRE) (AID 2282958); conditions: HepG2 PPRE cis-element reporter, Attagene transcription factor profiling; actives raise or lower the signal
How it was run: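 DMSO served as negative control and baseline for bidirectional curve fitting. Signal came from PPRE-regulated reporter mRNA in HepG2 cells, measured 24 h post-dosing by RT-PCR, 6-FAM primer extension and capillary electrophoresis.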

[5] = ATG_RORE_CIS: Attagene CIS-FACTORIAL HepG2 Assay for human RAR-related Orphan Receptor Element (RORE) (AID 2282959); conditions: HepG2 Attagene cis-factorial RORE reporter, mRNA; actives raise or lower the signal
How it was run: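 Transfect HepG2 with MRTUs; treat 24 h; extract RNA; RT with oligo(dT); PCR with reporter-specific primers; 6-FAM primer extension; HpaI digest 2 h at 37 C; capillary electrophoresis. Fit vs DMSO, bidirectional.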

[6] = ATG_Sox_CIS: Attagene CIS-FACTORIAL HepG2 Assay for human SRY-box transcription factor (SOX) (AID 2282960); conditions: HepG2 Attagene cis-factorial SOX reporter, mRNA; actives raise or lower the signal
How it was run: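 Fluorescence-labelled cDNA fragments from reporter transcripts, sized by CE, give the signal. Cells: HepG2, transiently transfected with cis-regulated reporter units. Exposure 24 h; DMSO negative control; bidirectional curve fitting.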

[7] = biological target: Transcription factor Sp1 (Homo sapiens) (UniProt P08047); experiment: ATG_Sp1_CIS: Attagene CIS-FACTORIAL HepG2 Assay for human Specificity Protein 1 (Sp1) (AID 2282961); conditions: HepG2 Sp1 cis-reporter transcription, actives raise or lower the signal
How it was run: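 Chemicals are dosed onto HepG2 cells transfected with multiple cis-promoter reporter constructs, and after 24 h reporter RNA is reverse-transcribed, PCR-amplified and resolved by capillary electrophoresis for fluorescence quantitation; activity is scored up or down against DMSO.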

[8] = ATG_SREBP_CIS: Attagene CIS-FACTORIAL HepG2 Assay for human Sterol Regulatory Element Binding (SREBP) (AID 2282962); conditions: HepG2 Attagene cis-factorial SREBP reporter, mRNA; actives raise or lower the signal
How it was run: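 Endogenous factor activity is measured in HepG2 through multiplexed reporter units under cis-element control. Following a 24 h incubation, reporter transcripts are reverse-transcribed, PCR-amplified and sized by capillary electrophoresis; activity is fitted in both directions relative to DMSO.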

[9] = biological target: Signal transducer and activator of transcription 3 (Homo sapiens) (UniProt P40763); experiment: ATG_STAT3_CIS: Attagene CIS-FACTORIAL HepG2 Assay for human Signal Transducer and Activator of Transcription 3 (STAT3) (AID 2282963); conditions: HepG2, Attagene cis-factorial STAT3 reporter transcription; actives raise or lower the signal
How it was run: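 HepG2, MRTU-transfected, 24 h dosing. RNA → RT → PCR → FAM label → HpaI → CE. Bidirectional fit vs DMSO.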

[10] = ATG_TA_CIS: Attagene CIS-FACTORIAL HepG2 Assay for human TA Basal Promoter (AID 2282964); conditions: HepG2 Attagene CIS-factorial TA basal promoter reporter; actives raise or lower the signal
How it was run: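 Cis-factorial format in HepG2: reporters report endogenous factors, not chimeric Gal4 fusions. After 24 h treatment, reporter transcripts were measured by RT-PCR-capillary electrophoresis fluorescence, analysed bidirectionally versus DMSO.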

[11] = ATG_TCF_b_cat_CIS: Attagene CIS-FACTORIAL HepG2 Assay for human T-Cell-Factor with beta-catenin (TCF/b-cat) (AID 2282965); conditions: HepG2 TCF/beta-catenin cis-reporter transcription, actives raise or lower the signal
How it was run: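 Using capillary electrophoresis as the read-out, labelled reporter cDNA fragments from transiently transfected HepG2 were sized and quantified. Exposure lasted 24 hours; activity in either direction was referenced to DMSO.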

[12] = ATG_TAL_CIS: Attagene CIS-FACTORIAL HepG2 Assay for human TAL Basal Promoter (AID 2282966); conditions: HepG2 Attagene cis-factorial TAL promoter reporter; actives raise or lower the signal;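 also: background control endpoint measuring basal TAL promoter reporter mRNA not a specific factor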
How it was run: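 After 24 hours of chemical exposure, transfected HepG2 cells yielded RNA that was converted to 6-FAM-labelled, HpaI-digested reporter fragments for capillary electrophoresis. Values derive from bidirectional fitting against DMSO controls.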

[13] = ATG_TGFb_CIS: Attagene CIS-FACTORIAL HepG2 Assay for human Transforming Growth Factor (TGF) (AID 2282967); conditions: HepG2 Attagene CIS TGFb reporter, mRNA transcription; actives raise or lower the signal
How it was run: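 Multiplexed cis-reporter HepG2 system, 24 h treatment; mRNA induction read by fluorescence after RT-PCR and CE; DMSO negative control, bidirectional curve fitting.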

[14] = ATG_VDRE_CIS: Attagene CIS-FACTORIAL HepG2 Assay for human Vitamin D Receptor Element (VDRE) (AID 2282968); conditions: HepG2 VDRE cis-reporter transcription, actives raise or lower the signal
How it was run: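 Steps: transfect HepG2 with multiple reporter transcription units; dose chemicals 24 h; isolate RNA; RT-PCR; label with 6-FAM primer extension; HpaI digest; capillary electrophoresis. Curves fitted both directions against DMSO.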

[15] = biological target: Nuclear receptor subfamily 1 group I member 3 (Homo sapiens) (UniProt Q14994); experiment: ATG_CAR_TRANS: Attagene TRANS-FACTORIAL HepG2 Assay for human Constitutive Androstane Receptor (CAR) (AID 2282969; active = hit-call score of the fitted dose curve at least 0.9, where 1 is the maximum;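 also: activators raise reporter mRNA above DMSO so AC50 marks induction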); conditions: HepG2 Attagene TRANS-FACTORIAL CAR reporter
How it was run: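 Steps: transient transfection of HepG2 with multiple GAL4-UAS reporter units; 24 h compound incubation; RNA isolation, RT-PCR, 6-FAM primer extension, HpaI digest; capillary electrophoresis. Gain-of-signal relative to DMSO negative control.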

[16] = biological target: Estrogen receptor (Homo sapiens) (UniProt P03372); experiment: ATG_ERa_TRANS: Attagene TRANS-FACTORIAL HepG2 Assay for human Estrogen Receptor alpha (ERa) (AID 2282970; active = hit-call score of the fitted dose curve at least 0.9, where 1 is the maximum); conditions: HepG2 Attagene TRANS ERa GAL4 reporter, mRNA
How it was run: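 Liver-derived HepG2 cells expressing chimeric nuclear receptor-Gal4 proteins from transient transfection were exposed for 24 hours. Gain of reporter mRNA signal versus DMSO, read by capillary electrophoresis of FAM-labelled PCR products, was recorded.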

[17] = biological target: Steroid hormone receptor ERR1 (Homo sapiens) (UniProt P11474); experiment: ATG_ERRa_TRANS: Attagene TRANS-FACTORIAL HepG2 Assay for human Estrogen-Related Receptor alpha (ERRa) (AID 2282971; active = hit-call score of the fitted dose curve at least 0.9, where 1 is the maximum); conditions: HepG2 Attagene TRANS reporter, ERRa transactivation
How it was run: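 Reporter transcript induction was quantified by RT-PCR and capillary electrophoresis of FAM-labelled, HpaI-cut products after 24 h treatment of HepG2 cells carrying transiently transfected GAL4-UAS reporter units and an exogenous ERRa-Gal4 fusion; activity scored as increase over DMSO.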

[18] = biological target: X-box-binding protein 1 (Homo sapiens) (UniProt P17861); experiment: ATG_Xbp1_CIS: Attagene CIS-FACTORIAL HepG2 Assay for human X-box Binding Protein 1 (XBP1) (AID 2282972); conditions: HepG2 XBP1 cis-element reporter, Attagene multiplex; actives raise or lower the signal
How it was run: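 Multiplexed cis-reporter readout in transfected HepG2 liver cells. Exposure lasted 24 hours. Activity in either direction was fitted against DMSO as negative control and baseline.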

[19] = ATG_M_19_TRANS: Attagene TRANS-FACTORIAL HepG2 Assay for M19 Transcription Factor (Internal Marker) (AID 2282974; active = hit-call score of the fitted dose curve at least 0.9, where 1 is the maximum); conditions: HepG2 Attagene TRANS-FACTORIAL M19 internal marker reporter
How it was run: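 Multiplexed TRANS format: HepG2 liver cells bearing transient GAL4-UAS reporter units, chemical treatment 24 h, reporter transcripts quantified by RT-PCR plus capillary electrophoresis. DMSO defines baseline.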

[20] = ATG_GAL4_TRANS: Attagene TRANS-FACTORIAL HepG2 Assay for GAL4 (Internal Marker) (AID 2282976; active = hit-call score of the fitted dose curve at least 0.9, where 1 is the maximum); conditions: HepG2 Attagene TRANS GAL4 internal marker reporter
How it was run: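 First, HepG2 cells were transfected with reporter units under GAL4-UAS control. Next, they were treated with chemical for 24 h. Finally, RNA was reverse-transcribed, PCR-amplified, FAM-labelled and resolved by capillary electrophoresis, with induction scored against DMSO.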

Measured: AC50

Chain of Transcription factor Sp1 (Homo sapiens) (P08047 whole entry, looked up): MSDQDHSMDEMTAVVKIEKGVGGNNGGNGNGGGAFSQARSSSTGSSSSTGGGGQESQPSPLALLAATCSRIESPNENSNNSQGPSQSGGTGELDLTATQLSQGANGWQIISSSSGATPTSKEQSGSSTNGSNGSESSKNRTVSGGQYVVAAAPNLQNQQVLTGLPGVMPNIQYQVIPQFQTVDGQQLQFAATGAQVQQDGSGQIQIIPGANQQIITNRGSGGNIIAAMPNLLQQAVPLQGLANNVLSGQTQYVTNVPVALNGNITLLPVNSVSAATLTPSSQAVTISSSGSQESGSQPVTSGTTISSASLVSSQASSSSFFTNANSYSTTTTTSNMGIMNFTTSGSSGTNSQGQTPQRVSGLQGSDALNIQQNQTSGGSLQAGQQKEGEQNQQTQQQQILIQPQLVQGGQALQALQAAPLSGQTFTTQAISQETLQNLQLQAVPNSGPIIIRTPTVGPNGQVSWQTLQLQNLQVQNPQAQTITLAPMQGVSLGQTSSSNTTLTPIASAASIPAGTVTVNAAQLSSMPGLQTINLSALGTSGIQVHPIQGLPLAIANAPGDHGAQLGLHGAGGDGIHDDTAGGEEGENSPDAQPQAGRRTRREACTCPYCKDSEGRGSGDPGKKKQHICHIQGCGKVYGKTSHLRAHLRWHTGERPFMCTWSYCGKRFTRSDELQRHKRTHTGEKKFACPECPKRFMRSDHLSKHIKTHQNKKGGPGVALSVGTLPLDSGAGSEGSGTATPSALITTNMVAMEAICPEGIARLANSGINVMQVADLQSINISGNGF
Chain of Steroid hormone receptor ERR1 (Homo sapiens) (P11474 whole entry, looked up, the tested form may be a part): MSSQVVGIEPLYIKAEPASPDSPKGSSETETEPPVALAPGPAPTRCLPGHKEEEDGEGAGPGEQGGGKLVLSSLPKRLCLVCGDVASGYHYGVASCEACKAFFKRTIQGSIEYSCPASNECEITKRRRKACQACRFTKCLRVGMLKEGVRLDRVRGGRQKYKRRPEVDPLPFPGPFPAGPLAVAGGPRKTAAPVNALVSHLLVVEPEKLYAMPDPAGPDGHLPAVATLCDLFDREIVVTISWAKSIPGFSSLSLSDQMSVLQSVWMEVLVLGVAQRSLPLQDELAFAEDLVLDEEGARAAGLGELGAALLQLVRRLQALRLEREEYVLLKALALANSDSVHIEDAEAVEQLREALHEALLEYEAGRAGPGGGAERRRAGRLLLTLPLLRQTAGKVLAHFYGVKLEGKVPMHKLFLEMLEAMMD
Chain of Paired box protein Pax-6 (Homo sapiens) (P26367 whole entry, looked up): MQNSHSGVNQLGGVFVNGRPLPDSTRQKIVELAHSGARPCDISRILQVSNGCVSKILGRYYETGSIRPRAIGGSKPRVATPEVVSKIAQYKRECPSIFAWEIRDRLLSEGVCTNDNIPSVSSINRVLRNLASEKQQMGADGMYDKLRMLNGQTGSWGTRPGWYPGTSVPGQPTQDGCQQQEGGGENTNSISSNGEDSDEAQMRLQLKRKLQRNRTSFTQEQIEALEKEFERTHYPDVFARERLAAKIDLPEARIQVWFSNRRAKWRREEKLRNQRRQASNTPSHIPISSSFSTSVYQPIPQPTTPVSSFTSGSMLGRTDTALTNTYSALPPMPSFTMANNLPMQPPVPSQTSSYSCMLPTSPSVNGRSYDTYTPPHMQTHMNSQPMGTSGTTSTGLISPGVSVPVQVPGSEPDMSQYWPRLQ
Chain of Nuclear receptor subfamily 1 group I member 3 (Homo sapiens) (Q14994 whole entry, looked up, the tested form may be a part): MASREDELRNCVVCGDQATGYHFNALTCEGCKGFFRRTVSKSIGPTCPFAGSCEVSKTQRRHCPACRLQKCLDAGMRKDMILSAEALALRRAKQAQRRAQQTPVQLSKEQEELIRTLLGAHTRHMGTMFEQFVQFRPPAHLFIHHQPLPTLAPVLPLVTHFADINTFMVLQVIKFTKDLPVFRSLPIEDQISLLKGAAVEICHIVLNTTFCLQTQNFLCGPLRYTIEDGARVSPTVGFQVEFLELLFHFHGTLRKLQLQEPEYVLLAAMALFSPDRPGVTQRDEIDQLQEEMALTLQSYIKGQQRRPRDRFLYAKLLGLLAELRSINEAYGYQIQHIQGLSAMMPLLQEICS
Chain of X-box-binding protein 1 (Homo sapiens) (P17861 whole entry, looked up): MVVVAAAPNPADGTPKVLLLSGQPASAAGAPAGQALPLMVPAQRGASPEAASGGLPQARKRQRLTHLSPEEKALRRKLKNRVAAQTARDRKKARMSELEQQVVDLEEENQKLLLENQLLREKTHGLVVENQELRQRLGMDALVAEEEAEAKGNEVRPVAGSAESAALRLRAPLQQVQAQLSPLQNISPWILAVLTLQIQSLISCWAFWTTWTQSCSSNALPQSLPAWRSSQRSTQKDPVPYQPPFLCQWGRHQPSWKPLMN
Chain of Estrogen receptor (Homo sapiens) (P03372 whole entry, looked up, the tested form may be a part): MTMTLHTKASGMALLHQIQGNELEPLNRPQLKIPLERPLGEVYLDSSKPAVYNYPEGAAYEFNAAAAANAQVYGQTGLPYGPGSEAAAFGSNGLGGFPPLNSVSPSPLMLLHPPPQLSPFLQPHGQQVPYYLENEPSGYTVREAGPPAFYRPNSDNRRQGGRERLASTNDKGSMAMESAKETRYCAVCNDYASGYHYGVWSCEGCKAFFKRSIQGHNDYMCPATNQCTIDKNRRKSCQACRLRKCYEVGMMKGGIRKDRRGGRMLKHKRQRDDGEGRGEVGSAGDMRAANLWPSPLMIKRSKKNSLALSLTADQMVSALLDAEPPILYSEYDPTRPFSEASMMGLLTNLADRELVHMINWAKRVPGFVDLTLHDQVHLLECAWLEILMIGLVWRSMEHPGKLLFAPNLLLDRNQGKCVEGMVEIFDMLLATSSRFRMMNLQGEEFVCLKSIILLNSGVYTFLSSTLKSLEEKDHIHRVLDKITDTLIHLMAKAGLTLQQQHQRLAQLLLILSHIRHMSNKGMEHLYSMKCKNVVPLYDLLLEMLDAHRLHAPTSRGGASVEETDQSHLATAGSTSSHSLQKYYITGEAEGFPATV
Chain of Signal transducer and activator of transcription 3 (Homo sapiens) (P40763 whole entry, looked up): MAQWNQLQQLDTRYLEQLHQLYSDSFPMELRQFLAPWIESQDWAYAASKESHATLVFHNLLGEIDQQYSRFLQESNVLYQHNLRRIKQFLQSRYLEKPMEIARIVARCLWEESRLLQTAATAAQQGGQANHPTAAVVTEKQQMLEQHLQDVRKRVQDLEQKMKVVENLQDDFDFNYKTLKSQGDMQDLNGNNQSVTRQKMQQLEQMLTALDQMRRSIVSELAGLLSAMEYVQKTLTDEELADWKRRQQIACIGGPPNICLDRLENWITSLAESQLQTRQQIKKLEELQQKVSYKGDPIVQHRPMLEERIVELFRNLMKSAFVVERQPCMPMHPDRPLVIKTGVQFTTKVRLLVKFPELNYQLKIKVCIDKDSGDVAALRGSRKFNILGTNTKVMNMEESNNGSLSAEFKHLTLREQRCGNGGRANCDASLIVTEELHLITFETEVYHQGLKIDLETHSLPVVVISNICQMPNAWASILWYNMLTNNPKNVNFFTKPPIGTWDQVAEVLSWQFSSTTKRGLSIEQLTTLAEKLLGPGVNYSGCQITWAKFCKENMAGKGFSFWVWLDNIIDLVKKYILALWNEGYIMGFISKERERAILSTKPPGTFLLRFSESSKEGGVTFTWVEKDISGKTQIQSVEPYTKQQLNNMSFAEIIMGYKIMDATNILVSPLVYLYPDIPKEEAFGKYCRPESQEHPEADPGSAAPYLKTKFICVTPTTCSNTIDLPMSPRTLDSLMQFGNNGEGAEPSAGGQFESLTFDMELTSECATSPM

NCC(F)(F)C(F)(F)C(F)(F)C(F)(F)F
inactive: [1] | [2] | [3] | [4] | [5] | [6] | [7] | [8] | [9] | [10] | [11] | [12] | [13] | [14] | [15] | [16] | [17] | [18] | [19] | [20]

FC(F)(F)COC(OCC(F)(F)F)OCC(F)(F)F
inactive: [1] | [2] | [3] | [4] | [5] | [6] | [7] | [8] | [9] | [10] | [11] | [12] | [13] | [14] | [15] | [16] | [17] | [18] | [20]

C[Si](C)(C)C(F)(F)C(F)(F)C(F)(F)F
inactive: [1] | [2] | [3] | [4] | [5] | [6] | [7] | [8] | [9] | [10] | [11] | [12] | [13] | [14] | [15] | [16] | [17] | [18] | [19] | [20]

OCCC(F)(F)C(F)(F)C(F)(F)C(F)(F)F
inactive: [1] | [2] | [3] | [4] | [5] | [6] | [7] | [8] | [9] | [10] | [11] | [12] | [13] | [14] | [15] | [16] | [17] | [18] | [19] | [20]

CCCCC(CC)C(=O)OCCOCCOCCOC(=O)C(CC)CCCC (stereo not given)
inactive: [1] | [2] | [4] | [5] | [6] | [7] | [8] | [9] | [10] | [11] | [12] | [13] | [15] | [16] | [17] | [18] | [20]
active: [3] 27.5 µM | [14] 65.8 µM

FC(F)C(F)(F)COCC1CO1 (stereo not given)
inactive: [1] | [2] | [3] | [4] | [5] | [6] | [7] | [8] | [9] | [10] | [11] | [12] | [13] | [14] | [15] | [17] | [18] | [19]
active: [16] 82 µM and 39.8 µM

CCN(CC)C(=S)SSC(=S)N(CC)CC
active: [1] 166 µM | [2] 137 µM | [3] 161 µM | [6] 100 µM | [7] 150 µM | [8] 157 µM | [11] 118 µM | [14] 117 µM | [18] 139 µM
inactive: [4] | [5] | [9] | [10] | [12] | [13] | [15] | [16] | [19]
